Only some compounds are listed: those with a hit (about 16% of all), similar ones and a draw of the others.
DT40 TDP1 no CPT – qHTS for Inhibitors of human tyrosyl-DNA phosphodiesterase 1 (TDP1): qHTS in cells in absence of CPT; DT40 Tdp1-/- hTDP1 cells, no CPT, ATP luminescence, 48 h; Potency, µM (doses to about 46.2 µM), for the others: top-dose activity change, negative = growth inhibition, hits mostly inhibitors; 420,000 compounds, 15% hits; also: potency is read from the fitted curve at half-maximal effect; % is scaled to controls: 0 for no effect and ±100 for the full control effect; nearly all actives have a fitted effect of over 55% in size
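Readout: luminescence from CellTiter-Glo after 30 min in the dark at RT. Cells: DT40 Tdp1-/- with stable hTDP1, 400/well. Exposure: compounds alone, ≥48 hr, 37 °C.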
uPA generation – qHTS for Inhibitors of Cell Surface uPA Generation. cell surface uPA generation assay, qHTS. Potency, µM (top dose mostly 38.3 µM), without a hit: top-dose activity change, negative = inhibition, hits mostly inhibitors. 330,000 compounds, 0.31% hits. AID 540303, 2011; active = well fitted inhibition curve with a large enough effect; inconclusive = small, poorly fitted or top-dose-only effect; inactive = no such curve, though single readings can be large or run the other way; tested in mouse RAW 264.7 cells; also: potency is read from the fitted curve at half-maximal effect; % is scaled to controls: 0 for no effect and ±100 for the full control effect; nearly all actives have a fitted effect of over 55% in size
miR-21 act – qHTS Assay for Modulators of miRNAs and/orActivators of miR-21; HeLa miR-21 FLuc reporter, luciferase, 48 h; Potency, µM (series often up to 38.3 µM), without a hit: at the top dose activity change, positive = activation, actives largely listed as activators; 340,000 tested, under 10 active; AID 2288, 2010;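 also: % of control where 0% means no effect; miR-21 action dims this reporter so a rising signal means less miR-21 action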
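HeLa miR-21-FLuc reporter line, endogenous miR-21; 2000 cells/well in DMEM/10% FBS; compound titration up to ~40uM final, 48 h, 37 degree Celsius; luciferase detection reagent, 15 min lysis, CCD luminescence.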
DT40 TDP1 CPT – qHTS for Inhibitors of human tyrosyl-DNA phosphodiesterase 1 (TDP1): qHTS in cells in presence of CPT. chicken DT40 Tdp1-/-;hTDP1 cells + 20 nM CPT, ATP luminescence, 48 h. Potency, µM (doses to about 46.2 µM), for the others: at the top dose activity change, negative = growth inhibition, usual class: inhibitors. 420,000 compounds, 12% hits; also: potency is read from the fitted curve at half-maximal effect; % is scaled to controls: 0 for no effect and ±100 for the full control effect; nearly all actives have a fitted effect of over 55% in size
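Chicken DT40 Tdp1-/- cells complemented with human TDP1, 400 cells/well, exposed to compounds plus 20 nM camptothecin for at least 48 h at 37 C; viability read as ATP content by CellTiter-Glo luminescence.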
TDP1 block – qHTS Assay for Inhibitors of Tyrosyl-DNA Phosphodiesterase (TDP1) | Tyrosyl-DNA phosphodiesterase 1 (Homo sapiens), Q9NUW8 | recombinant TDP1, AlphaScreen DNA substrate cleavage | Potency, µM (highest dose often 130 µM), for the others: top-dose activity change, negative = inhibition, usual class: inhibitors | 350,000 compounds, 0.28% hits | AID 485290, 2010; also: potency is read from the fitted curve at half-maximal effect; % is scaled to controls: 0 for no effect and ±100 for the full control effect; nearly all actives have a fitted effect of over 40% in size
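Enzyme-compound mixtures sat 15 min at room temperature, followed by a 5 min reaction with 15 nM final substrate and 10 min with AlphaScreen beads. Recombinant human Tdp1 was used at 1 nM final.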
Numbers without * were called inactive; [ ] = another dose, or the depositor's remark. Unless noted, calls follow the shape of the dose curve; as a rule, active = well fitted curve in the direction sought with a large enough effect; inconclusive = small, poorly fitted or top-dose-only effect, or another doubt; inactive = no such curve, though single readings can be large; an effect the other way counts as inactive or inconclusive.

Results for CCCCN(C(=O)c1ccc2c(c1)OCO2)c1ccccc1 ?
DT40 TDP1 no CPT: 16µM*; uPA generation: 2%; miR-21 act: 8%; DT40 TDP1 CPT: inconclusive; TDP1 block: 0%

How did Cc1cc(-c2ccc(C)c(S(=O)(=O)Nc3cccc(C)n3)c2)on1 do in these assays?
DT40 TDP1 no CPT: inconclusive; miR-21 act: -5%; DT40 TDP1 CPT: 3%; TDP1 block: 5%

What do the screens show for `C=CCC(CC=C)(CNC(=O)C(=O)Nc1ccc(C)cc1)c1ccccc1`?
DT40 TDP1 no CPT: -22%; miR-21 act: -19%; DT40 TDP1 CPT: -23%; TDP1 block: -5%

Results for CC(C)c1ccc(NC(=S)N2CCCC2)cc1 ?
DT40 TDP1 no CPT: 2%; uPA generation: -3%; miR-21 act: -50%; DT40 TDP1 CPT: inconclusive; TDP1 block: 2%[56.1 µM]

How did Cc1cc(C(=O)NC(=S)Nc2ccccc2N2CCCC2)ccc1[N+](=O)[O-] do in these assays?
DT40 TDP1 no CPT: -29%; uPA generation: -1%; miR-21 act: -5%; DT40 TDP1 CPT: 7%; TDP1 block: 7%

Results for NC(=O)C1CCN(C(c2ccccc2Cl)c2nnnn2Cc2ccc3c(c2)OCO3)CC1 (stereo unspecified) ?
DT40 TDP1 no CPT: -18%; uPA generation: -3%; miR-21 act: -2%; DT40 TDP1 CPT: 10%; TDP1 block: 2%

Results for CCOc1ccc(C(=O)OC(C)C(=O)N2CCN(Cc3ccccc3)CC2)cc1 (stereo unspecified) ?
DT40 TDP1 no CPT: 18µM*; uPA generation: -4%; DT40 TDP1 CPT: 16µM*; TDP1 block: 0%

Results for CC[n+]1c(C=C2C=C(C)OC(C)=C2)sc2ccccc21 ?
DT40 TDP1 no CPT: 0.033µM*; uPA generation: -18%; miR-21 act: inconclusive; DT40 TDP1 CPT: 0.0052µM*; TDP1 block: 6%

Results for COc1ccc(CNC(=S)Nc2ccc3nc(N4CCOCC4)cc(C)c3c2)cc1 ?
DT40 TDP1 no CPT: inconclusive; uPA generation: inconclusive; miR-21 act: -13%; DT40 TDP1 CPT: 21µM*; TDP1 block: 10%

Results for O=S(=O)(c1ccc(F)cc1)N(Cc1nc(-c2ccccc2)no1)C1CCCCC1 ?
DT40 TDP1 no CPT: 16µM*; miR-21 act: -2%; DT40 TDP1 CPT: inconclusive; TDP1 block: -11%

Results for NC(=O)c1nc(C(=O)N2CCCCC2)c2ccccc2n1 ?
DT40 TDP1 no CPT: -3%; uPA generation: 3%; DT40 TDP1 CPT: inconclusive; TDP1 block: 1%

Results for COc1ccc(N2C(=S)NC3c4cc(Cl)ccc4OC2(C)C3C(=O)N(C)C)cc1 (stereo unspecified) ?
DT40 TDP1 no CPT: inconclusive; uPA generation: -6%; miR-21 act: 17%; DT40 TDP1 CPT: 29µM*; TDP1 block: 0%

How did Fc1cccc(F)c1/C=C/c1ccc2ccccc2n1 do in these assays?
DT40 TDP1 no CPT: inconclusive; uPA generation: -4%; miR-21 act: -23%; DT40 TDP1 CPT: inconclusive

How did COc1cc(-c2cc(C(=O)N(C)Cc3ccccc3)c3ccccc3n2)cc(OC)c1OC do in these assays?
DT40 TDP1 no CPT: 15µM*; uPA generation: 6%; miR-21 act: 12%; DT40 TDP1 CPT: 15µM*

Results for O=C(COc1ccc(C(=O)c2ccccc2)cc1)Nc1cccnc1 ?
DT40 TDP1 no CPT: 2.9µM*; uPA generation: 3%; miR-21 act: 23%; DT40 TDP1 CPT: 5.2µM*; TDP1 block: inconclusive

Results for Cc1cccc(C(C)C)c1NC(=O)Cn1c(=O)oc2cc(S(=O)(=O)N3CCCC3)ccc21 ?
DT40 TDP1 no CPT: 15µM*; miR-21 act: 9%; DT40 TDP1 CPT: 18µM*; TDP1 block: 8%
